37 compounds from PubChem BioAssay (EPA / NIEHS) can be followed below.

Values joined by “and” are separate entries in the source; they are usually repeats but may differ in a detail not shown here. Identical values can stand only once. Active and inactive are the calls of the source. How the source made its calls: active means hit-call score of the fitted dose curve at least 0.9, where 1 is the maximum; inactive means score below 0.9.

Chain of Myc proto-oncogene protein (Homo sapiens) (P01106 whole entry, looked up): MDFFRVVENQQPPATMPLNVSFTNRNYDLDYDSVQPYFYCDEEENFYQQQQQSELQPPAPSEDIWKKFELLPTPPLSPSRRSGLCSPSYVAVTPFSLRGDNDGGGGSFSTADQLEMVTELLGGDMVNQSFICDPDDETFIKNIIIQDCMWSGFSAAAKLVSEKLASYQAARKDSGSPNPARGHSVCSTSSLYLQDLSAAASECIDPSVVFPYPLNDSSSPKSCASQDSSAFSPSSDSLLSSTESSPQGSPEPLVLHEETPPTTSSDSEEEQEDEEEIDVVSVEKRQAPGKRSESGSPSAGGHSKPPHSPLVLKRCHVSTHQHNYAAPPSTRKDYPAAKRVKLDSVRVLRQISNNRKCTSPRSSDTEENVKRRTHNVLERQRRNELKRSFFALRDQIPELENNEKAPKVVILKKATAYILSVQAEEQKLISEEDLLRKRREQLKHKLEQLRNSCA

System in the first experiment: not listed separately
The experiment in a line: ATG_NFI_CIS: Attagene CIS-FACTORIAL HepG2 Assay for human Nuclear Factor I (NFI) (AID 2282989). The settings on record: HepG2 cis-regulatory reporter, NFI response element transcription; actives raise or lower the signal. An outline of the steps: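 Transfected HepG2 liver cells, exposed 24 h, supplied total RNA for oligo(dT) reverse transcription and reporter-specific PCR. Labelled, HpaI-cut fragments were sized by capillary electrophoresis; DMSO set the baseline for bidirectional fitting.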
`Brc1cc(Br)c(Oc2c(Br)cc(Br)c(Br)c2Br)cc1Br`: the compound was called inactive.
As to `FC(F)(F)C(F)(F)C(F)(F)C(F)(F)I`, the result was inactive.
The same measure, in the same setting: the same measure for `Cc1ccc(C(=O)c2ccccc2)cc1`: “inactive”.
Same read-out and setting: the same measure for `FC(OC(F)(F)C(F)(F)C(F)(F)F)C(F)(F)F` (centres undefined): “inactive”.
On the same count and under the same terms, the same measure for `C=CC(=O)OCCC(F)(F)C(F)(F)C(F)(F)C(F)(F)C(F)(F)C(F)(F)C(F)(F)C(F)(F)F`: “inactive”; for `OCC(F)(F)C(F)(F)C(F)(F)C(F)(F)C(F)(F)C(F)(F)C(F)(F)C(F)(F)C(F)(F)C(F)(F)C(F)(F)F`: “inactive”.
Take `CCCCCCCCC1CCC(=O)O1` (centres undefined): the outcome was inactive.
Still for that read-out and setting: the same measure for `CC1CCC(C(=O)O)CC1` (centres undefined): “inactive”; for `Cc1ccc2ccc3ccc(C)cc3c2c1`: “inactive”.
On to `O=S(=O)(O)C(F)(F)C(F)(F)C(F)(F)C(F)(F)C(F)(F)C(F)(F)C(F)(F)C(F)(F)C(F)(F)C(F)(F)F`, for which the compound was called inactive.
Same read-out and setting: the same measure for `Oc1cc2ccccc2cc1O`: “inactive”; for `CCCCCCC(C)(C)C(=O)O`: “inactive”.
On the same count and under the same terms, the same measure for `NC(C(F)(F)F)C(F)(F)F`: “inactive”; for `O=CC(F)(F)C(F)(F)C(F)(F)F`: “inactive”.
As for `CC1=NN(c2ccccc2)C(=O)C1`, the outcome was inactive.
On the same count and under the same terms, the same measure for `CCc1cccc(CC)c1NC(=O)C(=O)O`: “inactive”.
For `Cc1cc(C(C)(C)C)c(O)c(C(C)(C)C)c1`, the AC50 (usually the concentration giving half of the maximal activity seen) was 51.6 µM (active) and 20.5 µM (active).
On to `CC=O`, for which the compound was classed as inactive.
The same measure, in the same setting: the same measure for `O=P(O)(O)CCC(F)(F)C(F)(F)C(F)(F)C(F)(F)C(F)(F)C(F)(F)C(F)(F)C(F)(F)F`: “inactive”; for `CCCCCc1ccc(O)cc1`: “inactive”.
On the same count and under the same terms, the same measure for `FC(F)=C(F)C(F)(F)C(F)(F)C(F)(F)C(F)F`: “inactive”; for `COC(=O)C(F)(F)C(F)(F)C(F)(F)C(F)(F)C(F)(F)F`: “inactive”; for `CCCCCCCCCCCCCCCCCC[N+](C)(C)Cc1ccccc1`: “inactive”.
The same measure, in the same setting: the same measure for `c1cc[nH]c1`: “inactive”; for `CC1=CC(=O)c2ccccc2C1=O`: “inactive”; for `CCCCCCCCC(C)=O`: “inactive”.
For the compound `CCCCCCCC(OC)OC`, the compound was called inactive.
Still for that read-out and setting: the same measure for `CCO[Si](C)(C)OCC`: “inactive”.
As for `CCCCCCOC(=O)c1ccc(O)cc1`, the AC50 was 55 µM (active).
Regarding `CCCC=O`, the call was inactive.
In the case of `O=C(NCc1ncc(C(F)(F)F)cc1Cl)c1c(Cl)cccc1Cl`, the call was inactive.
The same measure, in the same setting: the same measure for `O=C1c2ccc(O)c(O)c2C(=O)c2c(O)ccc(O)c21`: “inactive”; for `CC(C)(c1ccc(Oc2ccc(N)cc2)cc1)c1ccc(Oc2ccc(N)cc2)cc1`: “inactive”.
Still for that read-out and setting: the same measure for `O=C(O)CCC(F)(F)C(F)(F)C(F)(F)C(F)(F)C(F)(F)F`: “inactive”; for `O=C(F)C(F)(F)C(F)(F)C(F)(F)C(=O)F`: “inactive”.
Take `C[C@]12CC[C@@H]3c4ccc(O)cc4CC[C@H]3[C@@H]1CC[C@@H]2OC(=O)CCC1CCCC1`: the AC50 is 100 µM (active).
Still for that read-out and setting: the same measure for `OCCN1CN(CCO)CN(CCO)C1`: 144 µM (active).

For the next experiment, the target named is Myc proto-oncogene protein (Homo sapiens) (UniProt P01106). The experiment can be described thus: ATG_Myc_CIS: Attagene CIS-FACTORIAL HepG2 Assay for human Myelocytomatosis (Myc) Proto-Oncogene Transcription Factor (AID 2282990). As to conditions: HepG2, Attagene cis-reporter transcription factor activity; actives raise or lower the signal. An outline of the steps:
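Transiently transfected HepG2 cells bearing cis-promoter reporter units for endogenous transcription factors; 24 h exposure. Reporter mRNA measured by RT-PCR, 6-FAM primer extension, HpaI cut and capillary electrophoresis; bidirectional fit relative to DMSO.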
For `Brc1cc(Br)c(Oc2c(Br)cc(Br)c(Br)c2Br)cc1Br`, the compound was classed as inactive.
The same measure, in the same setting: the same measure for `FC(F)(F)C(F)(F)C(F)(F)C(F)(F)I`: “inactive”; for `Cc1ccc(C(=O)c2ccccc2)cc1`: “inactive”; for `FC(OC(F)(F)C(F)(F)C(F)(F)F)C(F)(F)F` (centres undefined): “inactive”.
The same measure, in the same setting: the same measure for `C=CC(=O)OCCC(F)(F)C(F)(F)C(F)(F)C(F)(F)C(F)(F)C(F)(F)C(F)(F)C(F)(F)F`: “inactive”.
Turning to `OCC(F)(F)C(F)(F)C(F)(F)C(F)(F)C(F)(F)C(F)(F)C(F)(F)C(F)(F)C(F)(F)C(F)(F)C(F)(F)F`, the compound was called inactive.
On the same count and under the same terms, the same measure for `CCCCCCCCC1CCC(=O)O1` (centres undefined): “inactive”; for `CC1CCC(C(=O)O)CC1` (centres undefined): “inactive”; for `Cc1ccc2ccc3ccc(C)cc3c2c1`: “inactive”.
On to `O=S(=O)(O)C(F)(F)C(F)(F)C(F)(F)C(F)(F)C(F)(F)C(F)(F)C(F)(F)C(F)(F)C(F)(F)C(F)(F)F`, for which the result was inactive.
Still for that read-out and setting: the same measure for `Oc1cc2ccccc2cc1O`: “inactive”; for `CCCCCCC(C)(C)C(=O)O`: “inactive”; for `NC(C(F)(F)F)C(F)(F)F`: “inactive”.
On the same count and under the same terms, the same measure for `O=CC(F)(F)C(F)(F)C(F)(F)F`: “inactive”.
Still for that read-out and setting: the same measure for `CC1=NN(c2ccccc2)C(=O)C1`: “inactive”.
With `CCc1cccc(CC)c1NC(=O)C(=O)O`, the compound was called inactive.
As for `Cc1cc(C(C)(C)C)c(O)c(C(C)(C)C)c1`, the half-maximal activity concentration (AC50) was 51 µM (active) and 92.8 µM (active).
Regarding `CC=O`, the compound was called inactive.
In the case of `O=P(O)(O)CCC(F)(F)C(F)(F)C(F)(F)C(F)(F)C(F)(F)C(F)(F)C(F)(F)C(F)(F)F`, the outcome was inactive.
Turning to `CCCCCc1ccc(O)cc1`, the compound was classed as inactive.
The same measure, in the same setting: the same measure for `FC(F)=C(F)C(F)(F)C(F)(F)C(F)(F)C(F)F`: “inactive”.
For the compound `COC(=O)C(F)(F)C(F)(F)C(F)(F)C(F)(F)C(F)(F)F`, the result was inactive.
On the same count and under the same terms, the same measure for `CCCCCCCCCCCCCCCCCC[N+](C)(C)Cc1ccccc1`: “inactive”; for `c1cc[nH]c1`: “inactive”.
Regarding `CC1=CC(=O)c2ccccc2C1=O`, the outcome was inactive.
On the same count and under the same terms, the same measure for `CCCCCCCCC(C)=O`: “inactive”; for `CCCCCCCC(OC)OC`: “inactive”; for `CCO[Si](C)(C)OCC`: “inactive”.
On to `CCCCCCOC(=O)c1ccc(O)cc1`, for which the concentration at half-maximal activity (AC50) is 60.9 µM (active).
For `CCCC=O`, the outcome was inactive.
Still for that read-out and setting: the same measure for `O=C(NCc1ncc(C(F)(F)F)cc1Cl)c1c(Cl)cccc1Cl`: “inactive”; for `O=C1c2ccc(O)c(O)c2C(=O)c2c(O)ccc(O)c21`: “inactive”.
The same measure, in the same setting: the same measure for `CC(C)(c1ccc(Oc2ccc(N)cc2)cc1)c1ccc(Oc2ccc(N)cc2)cc1`: “inactive”; for `O=C(O)CCC(F)(F)C(F)(F)C(F)(F)C(F)(F)C(F)(F)F`: “inactive”; for `O=C(F)C(F)(F)C(F)(F)C(F)(F)C(=O)F`: “inactive”.
Same read-out and setting: the same measure for `C[C@]12CC[C@@H]3c4ccc(O)cc4CC[C@H]3[C@@H]1CC[C@@H]2OC(=O)CCC1CCCC1`: “inactive”; for `OCCN1CN(CCO)CN(CCO)C1`: “inactive”.
